Source: PubChem (National Center for Advancing Translational Sciences (NCATS))
The list is not random: actives were taken first. Their share in the collection is about 2.8%.
KDM5B inh – Primary screen for KDM5B Histone Demethylases FDH-coupled qHTS | KDM5B demethylase, FDH-coupled NADH fluorescence (FDH is formaldehyde dehydrogenase) | Potency, µM (highest dose often 57.7 µM), hits mostly inhibitors | hit rate 2.6% among 220,000 | AID 1347165, 2019; active means well fitted inhibition curve with a large enough effect; inconclusive means small, poorly fitted or top-dose-only effect; inactive means no such curve, though single readings can be large or run the other way; further: nearly all actives have a fitted effect of over 70% in size
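Compound dilutions met 200 nM (final) KDM5BΔAP for 10 min at room temperature before substrate addition. The substrate mix held 12.5 µM H3K4me3 with cofactors 25 µM α-ketoglutarate and 50 µM Fe²⁺. NADH signal gain over 30 min defined activity.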
IP6K1 inh – Primary qHTS assay for small molecule inhibitors of Inositol hexaphosphate kinase 1 (IP6K1); Inositol hexakisphosphate kinase 1 (Homo sapiens), Q92551; IP6K1 kinase, ADP-Glo luminescence, 2 h; active compounds read low; activity change, % (series mostly up to about 58 µM); hit rate 0.81% among 140,000; in the data active means activity change below about -25%
Target sequence (Q92551 whole entry, looked up): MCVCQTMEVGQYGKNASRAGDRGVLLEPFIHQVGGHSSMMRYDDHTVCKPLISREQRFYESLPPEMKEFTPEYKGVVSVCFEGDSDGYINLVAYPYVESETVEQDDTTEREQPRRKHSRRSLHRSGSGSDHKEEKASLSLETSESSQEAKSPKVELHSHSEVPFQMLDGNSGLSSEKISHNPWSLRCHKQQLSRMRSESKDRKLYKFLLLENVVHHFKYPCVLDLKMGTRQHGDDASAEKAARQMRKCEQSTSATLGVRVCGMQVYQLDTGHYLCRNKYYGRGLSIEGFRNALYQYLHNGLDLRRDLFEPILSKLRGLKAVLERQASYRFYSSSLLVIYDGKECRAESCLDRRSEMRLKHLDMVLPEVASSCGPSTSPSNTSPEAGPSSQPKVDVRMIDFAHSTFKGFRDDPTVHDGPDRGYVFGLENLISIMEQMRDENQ
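ADP-Glo luminescence measures ADP made by human IP6K1 during a 2 h RT reaction with ATP/IP6 (mix at 1.3 mM/130 uM); top library doses 57.5 and 19.1 uM final.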
Hits are given with their value; - = inactive; ? = inconclusive; . = not tested or not shown.

SMILES	KDM5B inh	IP6K1 inh
Cn1ncc2c(C(=O)NCc3ccccc3F)cc(-c3ccccc3C(F)(F)F)nc21	.	-
Fc1ccc(CCNc2cc(Cl)nc3ccnn23)cc1	-	-
O=C(N[C@H](c1ccccn1)C1CC(O)C1)c1cnc2ccccn2c1=O (some centres undefined)	25.1µM	-
c1ccc(-c2cnc(Nc3cccnc3)c3c2CCO3)cc1	?	-
CN1CCN(c2cc(=O)c3ccnc(-c4ccc([S+](C)(=O)[O-])cc4)c3o2)CC1	32µM	-
COc1cccc2sc(NC(=O)c3ccc4c(c3)OCCO4)nc12	-	-
Cc1noc(C)c1-c1cc2c(cc(C)n2CCN(C)C)c(-c2ccccc2O)n1	31.6µM	-
CC1(C)CC(=O)C2=C(C1)Nc1c(c(=O)[nH]c(=O)n1Cc1ccccc1)C2c1ccc2c(c1)OCO2 (centres undefined)	-	.
Cc1ncsc1CN1CCCCC1c1nc(CCOc2ccc(F)cc2)no1 (centres undefined)	?	-
Cc1cc(C(=O)NCCCOC(C)C)c2c(C3CCCN3)noc2n1 (centres undefined)	50µM	-
COCCn1cnnc1SCc1cccc(C(F)(F)F)c1	-	.
Cc1ccc(C)c(NC(CNS(=O)(=O)c2ccccc2)c2ccccc2)c1 (centres undefined)	-	.
COc1ccc(-c2cc3nc4c(c(=O)n3[nH]2)CCN(C(=O)COc2ccccc2C)C4)cc1	32µM	-
Cc1nn(-c2ccccc2)c2c1C(C)N(C1CN(C(=O)c3ccc(Cl)nc3)C1)C2=O (centres undefined)	.	-
O=C(NCC1CCCO1)c1cc2c(=O)[nH]c(-c3ccccc3)cn2n1 (centres undefined)	22.4µM	-
O=C(C1CCCCN1Cc1ccc(-c2cccs2)cc1)N1CCN(Cc2ccccc2)CC1 (centres undefined)	.	-
CNC(=O)[C@@H]1CN(C(=O)c2cc3ccc(OC)cc3[nH]2)C[C@H]1C1CCN(C)CC1	20µM	-
CCCNC(=O)c1ccc2c(=O)n(CCOC)c(SCC(=O)c3ccccc3)nc2c1	-	.
Cc1cnc(CCNC(=O)CCc2nc3ccccc3s2)n1C1CC1	.	-
O=C(NCc1cccs1)c1nc2sccn2c1-c1ccc(C(F)(F)F)cc1	.	-
COc1ccc(-c2cccc(C(=O)N3CCC(Cc4ccccc4)CC3)c2)nn1	.	-
Cc1ccc(-c2cccc(CN3CCCC3C(=O)NCc3cccc(Cl)c3)c2)cc1Cl (centres undefined)	.	-
Cc1cc(Cl)ccc1-n1ncc2c(NCC3CCCO3)ncnc21 (centres undefined)	-	.
O=C(NCC1CC1)c1cc(C2CC2)nc2onc(C3CCCN3)c12 (centres undefined)	89µM	-
CCN(CC)c1ccc(CNC(=O)c2cc3c(s2)CN(C(C)C)C3)cc1	?	-
SMILES	KDM5B inh	IP6K1 inh
Cc1nn(-c2ccccc2)c2c1C(C)N(C1CCN(C(=O)c3ccc(Cl)cc3)C1)C2=O (centres undefined)	.	-
CCCCCN1CCc2ccccc2OCC(=O)N(C)[C@@H](Cc2ccc(OCCO)cc2)C1=O	.	-
COc1ccc(CN2CCn3c(nn(-c4ccc(F)cc4F)c3=O)C2)cc1	22µM	-
COc1ccc(NC(=O)c2cc3n(n2)CC(c2ccc(Cl)cc2)OC3)cc1Cl (centres undefined)	25µM	-
CCc1ccc(NC(=O)C2CC(=O)N(c3n[nH]c4cccc(F)c34)C2)cc1 (centres undefined)	35µM	-
COCCNC(=O)c1cc(-c2cccc(C(F)(F)F)c2)c2cccn2n1	.	-
S=c1sc2c(s1)SCCS2	-	.
O=C([C@@H]1CCCN1c1nccc(Nc2ccccc2Cl)n1)N1CCOCC1	.	-
COc1cnc(CSc2nc(C)cc(C)n2)cc1OCC(=O)N1CCc2ccccc21	-	.
O=C(Cc1c[nH]c2ncc(-c3ccccc3)cc12)Nc1cccnc1	?	-
O=C(NCc1nnc2ccc(-c3ccccc3)nn12)c1ccc[nH]c1=O	28.2µM	-
O=C(Nc1cccnc1)N1CCN(c2cnccn2)CC1	-	.
COc1ccc([C@H]2CN(C(=O)c3nc(N)nc4c3CCCC4)C[C@@H]2N)cc1	22µM	-
O=C(O)C1CCc2nnc(C3CCCN(C(=O)c4ccc5c(c4)OC(F)(F)O5)C3)n21 (centres undefined)	-	-
Cc1ccc(C(=O)/C=C/c2cccc3ccccc23)cc1[N+](=O)[O-]	-	.
Cc1nn(CC(=O)NCC2CCCO2)c(=O)c2nc(-c3ccccc3)sc12 (centres undefined)	32µM	-
Cc1noc(C)c1-c1cc2c(cc(C)n2C)c(-c2ccc(CO)cc2)n1	-	-
CN(C)C[C@@H]1CN(c2ncccn2)C[C@H]1NS(=O)(=O)Cc1ccc(F)cc1	25.1µM	-
O=C(NCc1cccs1)c1nc(-c2cccc(C(F)(F)F)c2)c2cnccn12	15.8µM	-
O=C(COC(=O)COc1ccccc1F)Nc1ncc(C(F)(F)F)cc1Cl	-	.
Cc1cc(C)cc(C(=O)NCc2nnc3ccc(-c4ccccc4)nn23)c1	25.1µM	-
O=S(=O)(NCc1cc2cc(F)ccc2s1)c1ccc(Br)s1	-	.
COc1cccc(CNC(=O)c2cc(-c3cccs3)c3cccn3n2)c1	.	-
O=C(NCc1nnc2n1C(C(=O)O)CC2)c1ccc2c(c1)OC(F)(F)O2 (centres undefined)	25µM	-
COCCNC(=O)c1nc(-c2ccc(Cl)cc2)c2ccccn12	35µM	-
SMILES	KDM5B inh	IP6K1 inh
COc1ccc(-c2cn(C)c(=O)n3cc(COc4ccnn4C)nc23)cc1	?	-
Cc1ccc(C(=O)NCc2nnc3ccc(-c4ccccc4)nn23)c(C)c1	28.2µM	-
COc1ccccc1-c1nnc([C@H]2CCN(Cc3ccccc3O)C2)o1	?	-
COCCN1CCOc2nc(-c3cccc(OC)c3F)ncc2C1=O	?	-
Cn1c([C@H]2CCN(Cc3ncc[nH]3)C2)nc2ccccc21	35µM	-
Cc1cc(C)n(-c2cccc(CN3CCN(C4CCNC4)CC3)c2)n1 (centres undefined)	?	-
CC1(CCCCc2ccccc2)COc2ccc(C(=O)NCc3cnccn3)cc2N1 (centres undefined)	-	-
O=C(NCc1cccc(F)c1)C1CN(C2CCCCC2)C(=O)N1 (centres undefined)	.	-
O=C(Nc1ccc(Cl)cc1Cl)c1cc2cccnn2n1	-	-
O[C@@H]1C[C@@H](c2nnc3n2CCN(Cc2ccccn2)C3)N(Cc2ccccc2)C1	?	-
COc1ccccc1-c1cccc(CN2CCCC(C(=O)Nc3cccc(Cl)c3)C2)c1 (centres undefined)	.	-
CCc1noc(-c2ccn3c(CNC(=O)c4ccc(OC)cc4)nnc3c2)n1	14µM	-
COc1ccc(-c2cccc(C(=O)NCCc3ccc(Cl)cc3)c2)nn1	.	-
Cc1nnn2c(C(=O)NCc3ccc(Cl)cc3)cccc12	35.5µM	-
